Assay results published in PubChem BioAssay.

Experiments:
[1] = tested on: Botulinum neurotoxin type F light chain protease (Clostridium botulinum); assay: Clostridium botulinum type F light chain protease inhibitors, microsphere substrate cleavage, validation (AID 588459); settings: multiplex microsphere protease substrate cleavage assay, flow cytometry; at 10 µM; hits give high values
[2] = molecular target: Botulinum neurotoxin type A (Clostridium botulinum) (UniProt P0DPI0); assay: BoNT/A light chain protease inhibitors, biochemical, multiplex microsphere flow cytometry, validation set (AID 588460); settings: at 10 µM, hits give high values
[3] = molecular target: Lethal factor (Bacillus anthracis) (UniProt P15917); assay: Bacillus anthracis lethal factor inhibition, microsphere flow cytometry protease assay, validation at 10 µM (AID 588461); settings: multiplex microsphere protease cleavage assay, hits give high values

Measured: inhibition

Nc1ccc2nc(Cc3ccccc3)[nH]c2c1
inactive: [1] -12.8% | [2] -5.2% | [3] -74.5%

CCOc1ccc(C(=O)Nc2ccc(N3CCN(C(C)=O)CC3)cc2)cc1[N+](=O)[O-]
inactive: [1] 1.6% | [2] 0% | [3] 0.9%

Nc1ccc2[nH]ncc2c1
inactive: [1] -1.8% | [2] -1.3% | [3] 2.9%

CC(=O)c1c(C)[nH]c(C(=O)OCc2ccccc2)c1C
inactive: [1] 2.9% | [2] 0.8% | [3] -6.6%

CCc1cc2c(=O)c(-c3nc4ccccc4n3C)coc2c(CN2CCN(C)CC2)c1O
inactive: [1] -0.9% | [2] 0.3% | [3] -2.8%

CC1(C)CC(=O)C(C2=NC(C)(C)Cc3ccccc32)=C(O)C1
inactive: [1] 0% | [2] 0.9% | [3] -0.4%

CC(C)Oc1cccc(C(=O)N2CCCC2)c1
inactive: [1] 2.3% | [2] -0.3% | [3] -5.2%

CCOc1ccc2[nH]c3c(=O)n(CCc4ccc(OC)cc4)cnc3c2c1
inactive: [1] 1.7% | [2] 2% | [3] 0.2%

CC[C@H]1CN2CCc3cc(OC)c(OC)cc3[C@@H]2C[C@@H]1C[C@H]1NCCc2cc(OC)c(OC)cc21
inactive: [1] 3.7% | [2] 0.9% | [3] 0.6%

COc1cc(/C=C/C(=O)CC(=O)/C=C/c2ccc(O)c(OC)c2)ccc1O
inactive: [1] 12.2% | [2] 9.5% | [3] -0.9%

CCc1nc2ccccc2n1Cc1ccc(OC)c(OC)c1
inactive: [1] -1.2% | [2] 0.6% | [3] 0.6%

CCCC1O[C@@H]2C[C@H]3[C@@H]4CCC5=CC(=O)C=C[C@]5(C)[C@H]4[C@@H](O)C[C@]3(C)[C@]2(C(=O)CO)O1 (stereo not given in full)
inactive: [1] 6.3% | [2] 3.4% | [3] 3.4%

CC(C)(C)NCC(O)COc1ccccc1C(=O)CCc1ccccc1 (stereo not given)
inactive: [1] -5.8% | [2] -2% | [3] -4.9%

COc1cccc(N2C(=O)CC(c3c[nH]c4ccccc34)C2=O)c1 (stereo not given)
inactive: [1] 1.4% | [2] 2.4% | [3] -2%

CCOc1ccc2nc(N/C(N)=N/S(C)(=O)=O)nc(C)c2c1
inactive: [1] 2.1% | [2] -0.1% | [3] 2.4%
